PubChem BioAssay AID493162 (ICCB-Longwood Screening Facility, Harvard Medical School, 2011)
Screen size: about 46,000 compounds; about 430 (0.93%) were called active. This is one part of a sample in which actives are shown more often than they occur. A number with no mark means an inactive call. No stated cut-off is given here; in the data, active means normalized absorbance mostly below about 85% (no sharp cut-off); inactive means mostly above about 86%.

The compounds below were run on Vaccinia virus DNA polymerase (E9) processive complex (assay: vaccinia E9 polymerase processive synthesis inhibitors, primary screen, biochemical, absorbance (AID 493162)). Conditions: in vitro processive DNA synthesis, absorbance read-out; hits give low values; concentration not given here.
In the case of `CC1CCc2sc(NC(=O)Cc3ccccc3)c(C(N)=O)c2C1` (stereo not drawn), the normalized absorbance is reported as 89.9%. `COc1ccc(C2C=C(c3ccccc3)NC(=O)C2C#N)cc1` (stereo not drawn) showed a normalized absorbance of 94.4%. `C=CCN1C(=O)/C(=C/c2ccc3c(c2)n(C)c(=O)n3C)C(=O)NC1=S` gave a normalized absorbance of 100%. `O=C(NCc1ccccc1Cl)C1(c2ccccc2)CCCC1` was tested, and the normalized absorbance was 97.8%. `Cc1ccc(NCC(O)c2ccc(Cl)cc2)cc1` (stereo not drawn) was tested, and the normalized absorbance was 102%. For `COc1ccc(-c2cc(-c3ccccc3)nc(SCC(N)=NC#N)c2C#N)cc1`, the normalized absorbance was 100%. Work on `NC(=O)C(Cc1ccccc1)NC(=O)C12CC3CC(CC(C3)C1)C2` (stereo not drawn) yielded a normalized absorbance of 72.6%. For `Cc1nc2ccccc2nc1SCC(=O)O`, the normalized absorbance was 103%. With `CC(O)CNC(=O)c1sc2ccccc2c1Cl` (stereo not drawn) the normalized absorbance was 95.9%. With `Cc1cc(-c2cn(/N=C/c3ccc(Cl)cc3Cl)c(N)n2)c(C)s1` the normalized absorbance was 97.6%. For `Cc1cc(C)cc(Oc2coc3c(CN4CCCCCC4)c(O)ccc3c2=O)c1`, the normalized absorbance was 100%. In the case of `O=C(O)CCCC(=O)Nc1ccccn1`, the normalized absorbance is reported as 98.3%. For `O=C(Nc1ccc2nc(SCC(=O)N3CCc4ccccc43)sc2c1)c1ccccc1Cl`, the normalized absorbance was 100%. `CCOC(=O)CSc1nc2ccccc2n1C(=O)Oc1ccccc1` showed a normalized absorbance of 95.5%. In the case of `N#Cc1c(-c2cccs2)nc(SCC(=O)c2ccc(Br)cc2)[nH]c1=O`, the normalized absorbance is reported as 68.9% (active). `COc1ccc(NS(=O)(=O)c2ccc(Oc3c(C#N)cccc3C#N)cc2)cc1` gave a normalized absorbance of 104%. With `Cc1ccc2c(Cl)c(C(=O)N(Cc3cccs3)C3CCS(=O)(=O)C3)sc2c1` (stereo not drawn) the normalized absorbance was 100%. Work on `CSC1=NCCN1S(=O)(=O)c1ccc(Br)cc1` yielded a normalized absorbance of 110%. With `CC12CCC3C(CCC4CCCCC43C)C1C/C(=C\c1ccc[nH]1)C2=O` (stereo not drawn) the normalized absorbance was 101%. Compound `O=c1[nH]c(-c2ccc(F)cc2)nc2ccccc12` has a normalized absorbance of 102%. `COc1ccc(C(=O)CSC2=C(C#N)C(c3cccs3)CC(=O)N2)cc1` (stereo not drawn) was tested, and the normalized absorbance was 101%. For `CCCCn1c(CCCNC(=O)CC)nc2ccccc21`, the normalized absorbance was 98.7%. For `CCc1ccccc1N1CC(c2nc3ccccc3[nH]2)CC1=O` (stereo not drawn), the normalized absorbance was 90.4%. `CCOc1cc(/C=C2\SC(=S)N(C(C)C(=O)O)C2=O)ccc1O` (stereo not drawn) showed a normalized absorbance of 99%. Compound `O=C(c1ccc(Cl)cc1Cl)n1c(=O)oc2cc(S(=O)(=O)N3CCCCC3)ccc21` has a normalized absorbance of 101%. For `COC(=O)Nc1cn(Cc2ccccn2)c(=O)c2ccccc12`, the normalized absorbance was 112%. For `O=C1/C(=C/c2ccc(N3CCOCC3)cc2)CCc2ccccc21`, the normalized absorbance was 100%. In the case of `CC(C)NC(=O)CN1C(=O)c2cccnc2Oc2ccccc21`, the normalized absorbance is reported as 102%. Work on `CC(=O)n1c(C=Nc2ccccc2)c(O)c2ccccc21` yielded a normalized absorbance of 99.4%. `CN(C)c1nc(NCc2ccccc2)nc(Nc2ccc(OC(F)(F)F)cc2)n1` was tested, and the normalized absorbance was 100%. In the case of `CS(=O)(=O)N1CCN=C1SCc1cccnc1`, the normalized absorbance is reported as 66.5% (active). `CCOc1ccc(S(=O)(=O)N2CCC(C)CC2)cc1` showed a normalized absorbance of 99%. `Fc1ccccc1Cn1cnc2ccccc21` gave a normalized absorbance of 100%. `Cc1c(CNCCC2=CCCCC2)c(C(=O)O)c(C)n1Cc1cccc(Cl)c1` was tested, and the normalized absorbance was 92%. For `C=CCn1c(SCC(=O)Nc2nnc(CC)s2)nnc1-c1cccs1`, the normalized absorbance was 99.4%. With `Cc1cc(C)n(-c2nc(-c3cccnc3)nc3ccccc23)n1` the normalized absorbance was 85.7%. Work on `COC(=O)c1ccc(Cn2nc(C)c(Cl)c2C)cc1` yielded a normalized absorbance of 92.4%. In the case of `CCN1C(=O)/C(=C/C=C/c2ccco2)C(=O)NC1=S`, the normalized absorbance is reported as 64.7% (active). For `FC(F)(F)c1cccc(Oc2cnc3ccccc3n2)c1`, the normalized absorbance was 95.2%. `O=C(CCc1nc(-c2ccccc2)no1)N1CCCCC1` gave a normalized absorbance of 94.1%. For `CCCn1c[n+](CC(=O)C(C)(C)C)c2ccccc21`, the normalized absorbance was 101%. In the case of `Cc1ccc(-c2nc(C)sc2CC(=O)O)cc1`, the normalized absorbance is reported as 98.3%. `CCOc1ncccc1C(=O)Nc1cccc(C(F)(F)F)c1` gave a normalized absorbance of 102%. For `Cc1nc2cc(Cl)ccc2c(=O)n1-c1nc2ccccc2[nH]1`, the normalized absorbance was 103%. In the case of `CCOc1cccc(NC(=O)c2cc(=O)c3ccccc3o2)c1`, the normalized absorbance is reported as 100%. `c1ccc(-c2cc(NCC3CC3)n3cnnc3n2)cc1` was tested, and the normalized absorbance was 98.2%. In the case of `Cn1nnnc1SCC(=O)Nc1nccs1`, the normalized absorbance is reported as 104%. With `COc1ccc(-n2nc(C(=O)NCC3CCCO3)c3c4ccccc4n(C)c3c2=O)cc1` (stereo not drawn) the normalized absorbance was 103%. `COc1ccc2c(C)cc(-n3nc(C)cc3C)nc2c1` gave a normalized absorbance of 99%. With `O=C(Nc1ccc(-c2nc3ccccc3o2)cc1)c1ccc(Oc2ccccc2)cc1` the normalized absorbance was 100%. Compound `O=C1NC(=Nc2ccc(O)cc2)S/C1=C\c1ccc(Cl)cc1Cl` has a normalized absorbance of 100%. Work on `CC(=O)Nc1ccc(N2C(=O)C=CC2=O)cc1` yielded a normalized absorbance of 124%. `CC(=O)Nc1ccc(C2N3CCCN23)cc1` (stereo not drawn) gave a normalized absorbance of 100%. For `COc1ccc(/C=N/n2c(C)cc(C)cc2=O)cc1`, the normalized absorbance was 100%. Compound `CCOC(=O)c1cc2ccccc2nc1C` has a normalized absorbance of 99.8%. In the case of `COc1ccccc1NC(=O)c1cccc(N2C(=O)C3CC=CCC3C2=O)c1` (stereo not drawn), the normalized absorbance is reported as 89.3%. `N#CCCn1c(=S)n(CCC#N)c2ccccc21` was tested, and the normalized absorbance was 106%. Compound `Cc1ccc(S(=O)(=O)NCc2ccc(C(=O)NC3CCC(C)CC3)cc2)cc1` (stereo not drawn) has a normalized absorbance of 99%. With `O=c1[nH]c(=S)[nH]cc1S(=O)(=O)c1ccc(F)cc1` the normalized absorbance was 99.5%. `O=C(O)CSc1ccc2ccccc2c1Br` was tested, and the normalized absorbance was 85.4% (active). `CCOC(=O)c1cnc2c(C)c(C)ccc2c1NCCCN(C)C` was tested, and the normalized absorbance was 39.1% (active). `CC(NC(=O)Nc1ccc2c(c1)N(C)C(=O)c1ccccc1S2)c1ccccc1` (stereo not drawn) was tested, and the normalized absorbance was 110%. Work on `CC(=O)Nc1sc(C)nc1-c1ccccc1` yielded a normalized absorbance of 99.1%. With `CC(C)NC(=O)Oc1noc2ccc(Cl)cc12` the normalized absorbance was 99.1%. `Cc1nnc(SCC(=O)O)[nH]c1=O` gave a normalized absorbance of 96.1%. `O=C(NCCN1CCCc2ccccc21)c1cc(-c2cccs2)nc2ccccc12` showed a normalized absorbance of 96.3%. Work on `Cc1nc(SCC(=O)c2ccc(Cl)cc2)c(C#N)c(C)c1C` yielded a normalized absorbance of 99.7%. For `Cc1ccc(S(=O)(=O)N2CCCC(n3cccc3)C2)cc1` (stereo not drawn), the normalized absorbance was 117%. `O=c1c2cccc3c2c(nn1CN1CCCCC1)-c1ccccc1-3` was tested, and the normalized absorbance was 76% (active). Work on `Cc1cc(Nc2ccc(Cl)cc2)n2c(nc3ccccc32)c1C#N` yielded a normalized absorbance of 100%. `COc1ccc(Cl)cc1-n1c(SCc2cccc(Cl)c2)nnc1-c1cc2occc2n1C` showed a normalized absorbance of 108%. With `CCOC(=O)Cc1nc(N)ncc1C(=O)OCC` the normalized absorbance was 101%. With `C=CCSc1nc(N)cc(=O)[nH]1` the normalized absorbance was 101%. `O=c1c2ccccc2c(-c2ccccc2)nn1Cc1ccccc1` was tested, and the normalized absorbance was 99.7%. In the case of `C=CCn1c(-c2ccccc2)csc1=Nc1ccc(O)cc1`, the normalized absorbance is reported as 100%. In the case of `C=CCSc1nc2ccccc2[nH]1`, the normalized absorbance is reported as 89.7% (active). With `COc1cccc(C2=Nc3ccccc3C2=O)c1` the normalized absorbance was 99.2%. `COc1ccc(C2=NS(=O)(=O)N(C)C(C(=O)N(C)Cc3ccccc3)=C2)cc1` showed a normalized absorbance of 86.6%. For `O=C(O)CCc1nnc2ccc(N3CCCC3)nn12`, the normalized absorbance was 103%. With `COc1ccc(C2CC(=O)n3nc(-c4ccccc4)nc3S2)cc1OC` (stereo not drawn) the normalized absorbance was 100%. In the case of `Cc1nc2ccc(S(=O)(=O)NC(CC(C)C)C(=O)NC3CCCCCC3)cc2s1` (stereo not drawn), the normalized absorbance is reported as 103%. In the case of `CNC(=O)CSc1nc2ccccc2[nH]1`, the normalized absorbance is reported as 99.5%. `CN1CCc2ccccc2C1Cc1ccccc1NS(=O)(=O)c1cccc(C(F)(F)F)c1` (stereo not drawn) showed a normalized absorbance of 97.1%. With `Cc1ccc(N2NC(=O)/C(=C/C=C/c3ccco3)C2=O)cc1C` the normalized absorbance was 99.9%. Compound `O=C(NCc1cccnc1)c1cc(-c2ccccn2)nc2ccccc12` has a normalized absorbance of 102%. Work on `C/C(C#N)=C(/N)c1ccccc1` yielded a normalized absorbance of 104%. For `C[N+](C)(C)CCOC(=O)c1ccccc1`, the normalized absorbance was 99.6%. With `CCS(=O)c1nc2c(Br)cccc2[nH]1` (stereo not drawn) the normalized absorbance was 94.1%. `COc1ccc(-c2nnn(-c3cccc(C(F)(F)F)c3)c2N)cc1OC` was tested, and the normalized absorbance was 112%. `O=C(N/C(=C/c1ccccc1)P(=O)(O)c1ccccc1)c1ccccc1` gave a normalized absorbance of 98.3%. For `CCOC(=O)CSc1nc(N)c2c3c(sc2n1)CCC3`, the normalized absorbance was 95.7%. `Cc1ccc(Nc2c(-c3c[nH]c4ccccc34)nc3c[n+](CC(N)=O)ccn23)cc1` showed a normalized absorbance of 95.2%. For `CC(C)CNS(=O)(=O)C1CCS(=O)(=O)C1` (stereo not drawn), the normalized absorbance was 102%. With `Cc1cccc(-n2nc3c(c2NC(=O)/C=C\c2ccco2)CSC3)c1C` the normalized absorbance was 85.2%. `O=C(O)CCc1cccnc1` was tested, and the normalized absorbance was 102%. In the case of `O=C1c2ccccc2-c2nn(CC(=O)N3CCOCC3)c3cccc1c23`, the normalized absorbance is reported as 92.9%. `CCOc1ccc2nc(NC(=O)C3CC3)sc2c1` was tested, and the normalized absorbance was 100%. Work on `Cc1nc(N2CC(C)OC(C)C2)c2c3c(sc2n1)CCC3` (stereo not drawn) yielded a normalized absorbance of 100%. In the case of `CCOc1ccc(C(=O)Nc2nc3c(OC)cccc3s2)cc1`, the normalized absorbance is reported as 106%. `O=C(O)CSc1ccc(Br)c2cccc(Cl)c12` gave a normalized absorbance of 81.7%. In the case of `CC(=O)n1c2ccccc2c2nc(C)sc21`, the normalized absorbance is reported as 45.9% (active). Work on `Nc1ccc(-c2nc3ccccc3[nH]2)c(N)c1` yielded a normalized absorbance of 99.3%. `Cc1cc2cc(CNS(=O)(=O)N(C)C)ccc2n1C` was tested, and the normalized absorbance was 101%. `COC(=O)c1coc(-c2ccccc2)n1` gave a normalized absorbance of 102%. With `Cc1nc(C)nc(N(Cc2ccccc2)Cc2ccccc2)n1` the normalized absorbance was 94.7%. For `COc1ccc(C(=O)N2CCN(c3ccc(N4CCOCC4)nn3)CC2)cc1`, the normalized absorbance was 101%. In the case of `O=S(=O)(c1cccc2cccnc12)N1CCN(c2cccc(Cl)c2)CC1`, the normalized absorbance is reported as 101%. With `CCN(CC)c1ccc(C=Nc2cc(C)cc(C)c2)cc1` the normalized absorbance was 100%. Compound `CC(C)Nc1nc(-c2ccccc2O)nc2ccccc12` has a normalized absorbance of 102%. `Cc1ccc(/C=C/C(=O)NCC2CCCO2)o1` (stereo not drawn) showed a normalized absorbance of 89.2%. Compound `Cc1nc2sc(C(c3ccc(F)cc3)N3CCC(O)CC3)c(O)n2n1` (stereo not drawn) has a normalized absorbance of 101%. For `COc1ccc(-c2nc(NCC3CCCO3)c3ccccc3n2)cc1` (stereo not drawn), the normalized absorbance was 66.4% (active). With `Cc1ccc(C)n1-c1nn(S(C)(=O)=O)c2cccc(F)c12` the normalized absorbance was 92.7%. For `Nc1ncnc2c1ncn2CCNCc1ccccc1`, the normalized absorbance was 103%. Compound `COc1ccc(C2C(C#N)=C(N)OC(C)=C2C(=O)OCc2ccccc2)cc1` (stereo not drawn) has a normalized absorbance of 102%. `CC(C)(C)c1cn2c3ccccc3nc2n1CCCO` was tested, and the normalized absorbance was 96.5%. Compound `COc1ccc(NC(=O)C(C)n2cccc2)cc1` (stereo not drawn) has a normalized absorbance of 102%. `CN1CCN(c2nc(NCC3CCCO3)c3ccccc3n2)CC1` (stereo not drawn) was tested, and the normalized absorbance was 98.7%.
